Measured values from PubChem BioAssay.
Inconclusive results are not listed. For some of these results: Results with a measured potency or affinity are listed apart. The source made the active and inactive calls.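 The calls were made as follows, unless noted: active = at least 20% inhibition of 6-phosphogluconate dehydrogenase activity; inactive = the rest.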

Tests used:
[1] = target: 6-phosphogluconate dehydrogenase, decarboxylating (Homo sapiens) (UniProt P52209); experiment: inhibition of human phosphogluconate dehydrogenase – biochemical, recombinant enzyme, NADPH absorbance, primary screen (AID 1159550); details: recombinant 6PGD, NADPH absorbance 341 nm; at 10 µM; stronger effect = higher value
Sequence of 6-phosphogluconate dehydrogenase, decarboxylating (Homo sapiens) (P52209 whole entry, looked up, the tested form may be a part): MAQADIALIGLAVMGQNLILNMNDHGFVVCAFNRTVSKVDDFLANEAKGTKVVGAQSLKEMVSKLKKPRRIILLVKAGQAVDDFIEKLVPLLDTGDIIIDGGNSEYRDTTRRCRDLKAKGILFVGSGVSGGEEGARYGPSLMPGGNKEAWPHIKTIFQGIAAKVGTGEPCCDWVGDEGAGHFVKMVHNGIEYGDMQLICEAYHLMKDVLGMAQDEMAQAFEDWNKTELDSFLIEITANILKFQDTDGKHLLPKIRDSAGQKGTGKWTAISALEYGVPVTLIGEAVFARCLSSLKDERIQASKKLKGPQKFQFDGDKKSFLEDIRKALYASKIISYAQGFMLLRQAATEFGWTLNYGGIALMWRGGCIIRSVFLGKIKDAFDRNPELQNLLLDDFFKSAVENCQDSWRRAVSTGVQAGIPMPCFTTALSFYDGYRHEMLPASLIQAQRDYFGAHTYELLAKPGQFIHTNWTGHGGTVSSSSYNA

[2] = target: Mitogen-activated protein kinase 7 (Homo sapiens) (UniProt Q13164); experiment: Gal4-ERK5 driven luciferase induction – cell-based, HTS, primary screen (AID 1508626;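 active = luciferase signal above three times the same-plate solvent-only control wells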;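 also: luciferase driven by Gal4-ERK5 fusion binding five Gal4 sites before minimal TATA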); details: HeLa Gal4-ERK5 transactivation, 18 h, at 5 µM, stronger effect = higher value
Sequence of Mitogen-activated protein kinase 7 (Homo sapiens) (Q13164 whole entry, looked up, the tested form may be a part): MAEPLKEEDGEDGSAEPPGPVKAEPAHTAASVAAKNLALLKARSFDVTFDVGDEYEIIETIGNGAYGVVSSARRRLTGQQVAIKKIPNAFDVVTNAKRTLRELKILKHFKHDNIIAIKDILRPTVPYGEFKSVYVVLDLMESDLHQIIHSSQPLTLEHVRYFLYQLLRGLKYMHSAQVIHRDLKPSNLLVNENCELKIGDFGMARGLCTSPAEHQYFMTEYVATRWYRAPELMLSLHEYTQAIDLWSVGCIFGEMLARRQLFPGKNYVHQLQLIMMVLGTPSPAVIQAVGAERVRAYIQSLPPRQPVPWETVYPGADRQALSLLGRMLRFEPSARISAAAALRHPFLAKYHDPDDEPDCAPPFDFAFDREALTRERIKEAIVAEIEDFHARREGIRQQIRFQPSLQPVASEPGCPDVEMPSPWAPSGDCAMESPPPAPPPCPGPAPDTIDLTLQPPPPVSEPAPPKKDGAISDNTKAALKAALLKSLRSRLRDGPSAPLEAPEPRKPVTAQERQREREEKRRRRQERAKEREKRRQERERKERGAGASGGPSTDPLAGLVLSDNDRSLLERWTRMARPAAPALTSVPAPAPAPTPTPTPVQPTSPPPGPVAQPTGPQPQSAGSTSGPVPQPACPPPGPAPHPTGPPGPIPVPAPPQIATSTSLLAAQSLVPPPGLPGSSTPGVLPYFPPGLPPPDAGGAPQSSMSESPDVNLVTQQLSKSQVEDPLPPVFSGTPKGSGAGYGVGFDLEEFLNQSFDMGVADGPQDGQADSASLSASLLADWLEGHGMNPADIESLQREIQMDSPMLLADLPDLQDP

[3] = antimalarial activity against Dd2 strain (AID 2302;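 active = growth inhibition above 50% at the single 2 µM test dose, taken to imply half-maximal potency below 2 µM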;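 also: 0% = DMSO untreated growth and 100% = chloroquine plus artemisinin killed control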); details: P. falciparum Dd2 in RBCs, LDH growth readout, 72 h; at 2 µM; stronger effect = higher value
[4] = human hepatoma cell viability loss – ATP luminescence, cytotoxicity control for P. falciparum antimalarial project, primary screen (AID 2303;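 active = inhibition above 50%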;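 also: 0% = DMSO wells and 100% = digitonin-killed cells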); details: HepG2 viability, 24-48 h, at 10 µM, stronger effect = higher value
[5] = target: L-lactate dehydrogenase (Plasmodium falciparum (isolate CDC / Honduras)) (UniProt Q27743); experiment: PfLDH activity inhibition – cell lysate, 3D7 strain, counter-screen for P. falciparum growth inhibition project (AID 2304; call rule not given here;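 also: 0% = vehicle and 100% = reference inhibitor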); details: P. falciparum 3D7 crude extract, LDH APAD/NBT absorbance; at 2 µM; stronger effect = higher value
Sequence of L-lactate dehydrogenase (Plasmodium falciparum (isolate CDC / Honduras)) (Q27743 whole entry, looked up): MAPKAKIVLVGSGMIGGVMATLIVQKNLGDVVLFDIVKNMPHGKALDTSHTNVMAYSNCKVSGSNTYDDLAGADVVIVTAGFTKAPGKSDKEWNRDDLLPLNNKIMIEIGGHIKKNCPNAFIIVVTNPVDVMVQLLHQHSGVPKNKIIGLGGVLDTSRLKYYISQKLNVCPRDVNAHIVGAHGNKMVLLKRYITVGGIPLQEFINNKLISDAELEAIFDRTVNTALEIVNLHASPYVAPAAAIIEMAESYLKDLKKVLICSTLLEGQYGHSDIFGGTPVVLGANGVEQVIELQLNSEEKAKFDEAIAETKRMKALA

[6] = target: Calcium-dependent protein kinase 1 (Plasmodium falciparum (isolate 3D7)) (UniProt P62344); experiment: PfCDPK1 kinase inhibitors, biochemical, TCAMS library (AID 1159585; cut-off not given, nearly all actives have IC50 up to about 0.98 µM;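 also: inhibitors leave more ATP so luminescence rises with inhibition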); details: recombinant PfCDPK1, Kinase-Glo ATP depletion luminescence
Sequence of Calcium-dependent protein kinase 1 (Plasmodium falciparum (isolate 3D7)) (P62344 whole entry, looked up): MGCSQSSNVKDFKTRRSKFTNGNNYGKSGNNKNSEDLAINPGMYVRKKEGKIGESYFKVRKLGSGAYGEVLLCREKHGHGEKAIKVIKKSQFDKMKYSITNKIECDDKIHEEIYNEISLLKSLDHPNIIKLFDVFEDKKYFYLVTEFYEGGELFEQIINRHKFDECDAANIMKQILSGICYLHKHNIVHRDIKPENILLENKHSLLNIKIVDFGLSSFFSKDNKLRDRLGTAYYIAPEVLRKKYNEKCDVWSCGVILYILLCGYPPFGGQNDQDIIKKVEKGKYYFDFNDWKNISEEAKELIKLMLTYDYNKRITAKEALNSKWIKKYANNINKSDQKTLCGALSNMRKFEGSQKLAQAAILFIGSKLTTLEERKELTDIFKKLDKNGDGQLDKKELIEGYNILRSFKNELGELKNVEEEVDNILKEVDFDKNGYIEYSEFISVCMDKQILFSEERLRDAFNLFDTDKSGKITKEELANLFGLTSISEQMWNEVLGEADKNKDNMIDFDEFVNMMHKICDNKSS

[7] = target: Plasmodium falciparum protein kinase 6 (PK6, PF3D7_1337100) (UniProt Q8IDW1); experiment: PfPK6 kinase inhibitors, biochemical, TCAMS library (AID 1159586; call rule not given here); details: recombinant PfPK6, Kinase-Glo ATP depletion luminescence
Sequence of Plasmodium falciparum protein kinase 6 (PK6, PF3D7_1337100) (Q8IDW1 1-305): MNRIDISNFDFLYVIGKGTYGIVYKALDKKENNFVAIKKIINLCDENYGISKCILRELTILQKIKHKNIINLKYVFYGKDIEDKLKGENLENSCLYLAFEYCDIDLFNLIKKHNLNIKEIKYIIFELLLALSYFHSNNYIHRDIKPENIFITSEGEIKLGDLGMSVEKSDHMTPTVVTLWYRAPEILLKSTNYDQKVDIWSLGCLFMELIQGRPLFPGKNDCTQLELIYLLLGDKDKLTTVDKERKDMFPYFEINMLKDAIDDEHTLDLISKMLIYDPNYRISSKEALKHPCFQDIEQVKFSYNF

[8] = target: Protein kinase 7 (PK7), Plasmodium falciparum 3D7 (PF3D7_0213400) (UniProt Q7YTF7); experiment: inhibition of Plasmodium PK7 catalytic activity – biochemical, TCAMS antimalarial set, Kinase-Glo luminescence (AID 1159587; call rule not given here); details: recombinant PfPK7, Kinase-Glo ATP depletion luminescence
Sequence of Protein kinase 7 (PK7), Plasmodium falciparum 3D7 (PF3D7_0213400) (Q7YTF7 1-343): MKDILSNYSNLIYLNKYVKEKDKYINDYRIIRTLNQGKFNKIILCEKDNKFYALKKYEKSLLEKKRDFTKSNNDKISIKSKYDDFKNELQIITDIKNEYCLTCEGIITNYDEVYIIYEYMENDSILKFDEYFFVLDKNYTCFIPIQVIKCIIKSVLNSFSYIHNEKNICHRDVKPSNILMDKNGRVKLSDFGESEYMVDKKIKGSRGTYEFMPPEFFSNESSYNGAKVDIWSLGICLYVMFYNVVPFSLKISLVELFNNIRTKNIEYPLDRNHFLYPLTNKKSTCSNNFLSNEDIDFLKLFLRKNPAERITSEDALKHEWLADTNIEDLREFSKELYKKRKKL

[9] = target: Calcium-dependent protein kinase 4 (Plasmodium falciparum (isolate 3D7)) (UniProt Q8IBS5); experiment: PfCDPK4 kinase inhibitors, biochemical, TCAMS library (AID 1159588; cut-off not given, nearly all actives have IC50 up to about 0.91 µM); details: recombinant PfCDPK4, Kinase-Glo ATP depletion luminescence
Sequence of Calcium-dependent protein kinase 4 (Plasmodium falciparum (isolate 3D7)) (Q8IBS5 whole entry, looked up): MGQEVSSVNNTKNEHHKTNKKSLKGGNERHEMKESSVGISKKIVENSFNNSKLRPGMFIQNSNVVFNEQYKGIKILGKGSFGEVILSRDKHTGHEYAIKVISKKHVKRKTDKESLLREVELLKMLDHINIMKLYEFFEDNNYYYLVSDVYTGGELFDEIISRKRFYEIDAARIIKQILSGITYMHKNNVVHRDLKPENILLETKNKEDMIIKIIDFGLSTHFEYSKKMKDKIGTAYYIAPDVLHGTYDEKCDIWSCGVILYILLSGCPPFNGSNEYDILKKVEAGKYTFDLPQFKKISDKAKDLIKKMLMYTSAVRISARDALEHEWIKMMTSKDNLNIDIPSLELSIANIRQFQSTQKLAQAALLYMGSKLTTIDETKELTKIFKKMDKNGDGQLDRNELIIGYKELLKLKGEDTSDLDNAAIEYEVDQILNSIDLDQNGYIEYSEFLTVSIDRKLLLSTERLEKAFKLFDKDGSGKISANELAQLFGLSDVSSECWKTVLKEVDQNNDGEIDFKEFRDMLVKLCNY

[10] = compounds altering circadian rhythm period length – cell-based, LOPAC library, luminescence reporter (AID 2774; call rule not given here;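 also: values are relative to mean of DMSO wells on each plate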); details: circadian reporter cells, at 7 µM, actives lie on both sides
[11] = target: ATP-dependent translocase ABCB1 (Homo sapiens) (UniProt P08183); experiment: P-glycoprotein substrate transport blockade – cell-based (AID 377; in the data active = fluorescence slope change above about 50%); details: MDR1-expressing cells, fluorescent substrate accumulation slope; stronger effect = higher value; concentration not given here
Sequence of ATP-dependent translocase ABCB1 (Homo sapiens) (P08183 whole entry, looked up): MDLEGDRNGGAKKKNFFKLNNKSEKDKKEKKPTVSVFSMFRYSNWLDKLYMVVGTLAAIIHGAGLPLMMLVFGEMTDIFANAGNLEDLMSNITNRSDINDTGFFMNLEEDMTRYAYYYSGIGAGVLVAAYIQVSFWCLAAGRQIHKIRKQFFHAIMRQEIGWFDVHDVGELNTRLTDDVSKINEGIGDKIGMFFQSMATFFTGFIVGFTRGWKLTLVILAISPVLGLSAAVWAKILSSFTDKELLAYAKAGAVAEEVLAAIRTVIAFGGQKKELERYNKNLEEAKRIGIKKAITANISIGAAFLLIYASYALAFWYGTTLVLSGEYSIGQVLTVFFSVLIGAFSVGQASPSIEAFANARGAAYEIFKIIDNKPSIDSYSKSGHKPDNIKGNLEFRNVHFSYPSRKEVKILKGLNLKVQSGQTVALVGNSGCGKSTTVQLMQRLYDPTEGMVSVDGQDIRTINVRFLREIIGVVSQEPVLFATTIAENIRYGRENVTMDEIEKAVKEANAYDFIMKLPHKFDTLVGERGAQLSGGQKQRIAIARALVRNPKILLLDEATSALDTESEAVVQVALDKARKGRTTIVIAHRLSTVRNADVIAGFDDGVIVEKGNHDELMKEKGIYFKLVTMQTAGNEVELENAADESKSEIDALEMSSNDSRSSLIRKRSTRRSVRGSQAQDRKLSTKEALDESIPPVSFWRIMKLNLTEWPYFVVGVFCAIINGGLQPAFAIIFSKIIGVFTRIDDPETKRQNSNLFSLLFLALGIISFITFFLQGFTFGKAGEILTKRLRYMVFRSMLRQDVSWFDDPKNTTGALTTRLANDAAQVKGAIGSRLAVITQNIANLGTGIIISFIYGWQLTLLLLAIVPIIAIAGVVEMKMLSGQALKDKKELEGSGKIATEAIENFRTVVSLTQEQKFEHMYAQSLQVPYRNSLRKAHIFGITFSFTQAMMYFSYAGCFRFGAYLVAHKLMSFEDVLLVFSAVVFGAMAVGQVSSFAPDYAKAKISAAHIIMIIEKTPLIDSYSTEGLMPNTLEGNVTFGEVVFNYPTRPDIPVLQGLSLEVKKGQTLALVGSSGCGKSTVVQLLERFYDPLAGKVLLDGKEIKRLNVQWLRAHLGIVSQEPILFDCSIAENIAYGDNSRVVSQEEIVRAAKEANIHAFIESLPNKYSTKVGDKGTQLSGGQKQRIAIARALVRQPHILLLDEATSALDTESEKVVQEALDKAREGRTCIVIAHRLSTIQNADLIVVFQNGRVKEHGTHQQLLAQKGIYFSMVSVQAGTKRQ

[12] = P. berghei load reduction in hepatocytes – cell-based, HepG2, luciferase luminescence, HepG2 viability, primary screen (AID 624349; in the data active = parasite load remaining mostly below about 12%, no sharp cut-off; inactive = mostly above about 10%;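 also: 100% = mean of DMSO negative control wells on the same plate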); details: P. berghei liver stage in HepG2, luciferase luminescence, concentration not given here; parasite load remaining: stronger effect = lower value; viability: measured here: HepG2 viability without parasites
[13] = viability loss with induced miR-34 in A549 – imaging, A549 dox-inducible miR-34, nuclei and caspase counts, primary screen (AID 1347080;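 active = compounds whose cell count with miR-34 switched on is under 0.7 times the count with it off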); details: A549 miR-34 inducible, Hoechst nuclei count, 48 h

## CC(C)=CCC[C@]1(C)C=Cc2c(O)c3c(c(CC=C(C)C)c2O1)O[C@]12C(=C[C@@H]4C[C@H]1C(C)(C)O[C@@]2(C/C=C(/C)C(=O)O)C4=O)C3=O
[1]
  inhibition: -17.6% (inactive)
[2]
  luciferase signal: 72 AU (inactive)

## C=CC12CCN(CC1)C(C(O)c1ccnc3ccc(OC)cc13)C2 (stereo not drawn)
[3]
  growth inhibition: 72% (active)
[4]
  inhibition: -6% (inactive)
[5]
  inhibition: -9% (inactive)
[6]
  outcome: inactive
[7]
  outcome: inactive
[8]
  outcome: inactive
[9]
  outcome: inactive

## NNCc1cccc(O)c1
[10]
  period change: -0.07 h (inactive)
[1]
  inhibition: 15.8% (inactive)

## COC(=O)COc1cc(Cl)c(Cl)cc1Cl
[1]
  inhibition: -16.9% (inactive)
[2]
  luciferase signal: 92 AU (inactive)

## C[C@H]1CC[C@]2(NC1)O[C@H]1C[C@H]3[C@@H]4CC[C@H]5C[C@@H](O)CC[C@]5(C)[C@H]4CC[C@]3(C)[C@H]1[C@@H]2C
[11]
  fluorescence slope change: 83.2% (active)
[12]
  parasite load remaining: 75.2% (inactive)
  viability: 101%
[1]
  inhibition: -31.5% (inactive)
[13]; stronger effect = lower value, cell number ratio, induced over uninduced
  fold change: 0.873 (inactive)
[13]; measured here: relative caspase fold change +Dox/-Dox
  fold change: 1.03
[13]; measured here: total cells with miR-34 induction, stronger effect = lower value
  cell count: 9790
[13]; measured here: total cells without miR-34 induction
  cell count: 11200
[2]
  luciferase signal: 104 AU (inactive)

## CC1CC(Cl)CCC1C(=O)OC(C)(C)C (stereo not drawn)
[1]
  inhibition: -3.82% (inactive)
[2]
  luciferase signal: 40 AU (inactive)

## COC(=O)[C@]1(C)CC[C@]2(C)CC[C@]3(C)C4=CCc5c(cc(O)c(O)c5C)[C@]4(C)CC[C@@]3(C)[C@@H]2C1
[1]
  inhibition: 5.04% (inactive)
[2]
  luciferase signal: 20 AU (inactive)

## C/C=C(\C)C(=O)O[C@H]1C[C@@H](OC(C)=O)[C@@]2(C(=O)OC)CO[C@H]3[C@@H](O)[C@@](C)([C@]45O[C@@]4(C)[C@H]4C[C@@H]5O[C@@H]5OC=C[C@@]54O)[C@H]4[C@]1(CO[C@]4(O)C(=O)OC)[C@@H]32
[1]
  inhibition: 3.41% (inactive)
[2]
  luciferase signal: 12 AU (inactive)
